Consider 92 compounds from PubChem BioAssay AID1490 (National Center for Advancing Translational Sciences (NCATS), 2009).

The campaign covered roughly 310,000 compounds. About 11,000 (3.5%) were called active. Another 4% or so got no clear call; they are omitted. The call rests on the fitted dose curve; in most records, active means well fitted inhibition curve with a large enough effect; inconclusive means small, poorly fitted or top-dose-only effect, or another doubt; inactive means no such curve, though single readings can be large or run the other way. Many of the other results were omitted from the sample, so actives are more common in it than they were. A structure can be active in one record and inactive in another.
Potency means the concentration at half of the fitted maximal effect.

In this test the target is 4'-phosphopantetheinyl transferase ffp (Bacillus subtilis) (UniProt Q9F4F7). Kind of test: qHTS Assay for Inhibitors of Bacillus subtilis Sfp phosphopantetheinyl transferase (PPTase).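 Further: the enzyme is Sfp with the accession as filed and its product quenches rhodamine fluorescence.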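 On largest response in the series, negative = inhibition: 0% = enzyme reaction without inhibitor and -100% = no enzyme wells.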 The following applies: Biochemical Sfp PPTase activity. In a few lines:
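Compounds were incubated with enzyme (final 15 nM) for 15 min at room temperature before substrate addition started the reaction. Fluorescence at 525 nm excitation, 598 nm emission was recorded immediately and after 30 minutes.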
(In general: qHTS replaces the single test concentration by a dilution series.)
`Cc1cc(C)c([N+](=O)[O-])cc1-c1ccc(/C=N/NC(=O)c2nonc2N)o1`: the largest response in the series, negative = inhibition is -8.88% (inactive). On the same count and under the same terms, the value for `CSc1nc2ccccc2c(=O)n1Cc1ccc(F)cc1` was -16.2% (inactive). On to `O=[N+]([O-])c1ccccc1/C=N/n1c(COc2ccccc2)n[nH]c1=S`, for which the Potency was 56.2 µM (active). With `CCOc1cc(C(=S)N2CCOCC2)ccc1OS(=O)(=O)c1ccc(Br)cc1`, the largest response in the series, negative = inhibition is 22.9% (inactive). Still for that read-out and setting: the value for `CC(=O)c1cccc(NC(=O)COc2ccc(S(=O)(=O)N3CCOCC3)cc2)c1` was 14.4% (inactive); that for `CN(C)CCCNC(=S)N1CCN(c2nc(-c3ccccc3)cs2)CC1` was -3.69% (inactive).

On to `NCCCC[C@@H]1NC(=O)[C@H](CCC(=O)O)NC(=O)c2cc([N+](=O)[O-])cc(I)c2NCC[C@@H](C(N)=O)NC1=O`, for which the Potency was 31.6 µM (active).

Consider `Cc1cc(C)nc(S/C=C/C(=O)c2ccccc2)n1`, for which the Potency is 20 µM (active). As for `CCOC(=O)c1csc(NC(=O)Nc2cccc(OC)c2)n1`, the largest response in the series, negative = inhibition was 7.72% (inactive).

On to `Cn1c(SCc2c(F)cccc2Cl)nnc1-c1cnccn1`, for which the largest response in the series, negative = inhibition was -5.8% (inactive). As to `Cc1cc(S(=O)(=O)NC2CCCC2)ccc1-n1cnnn1`, the largest response in the series, negative = inhibition is 16.3% (inactive). On the same count and under the same terms, the value for `CC1CCCN(CCOCCOc2ccccc2-c2ccccc2)C1` (stereo not drawn) was -31.6% (inactive). The same measure, in the same setting: the value for `CC(CC(=O)N1CCN(c2ccccc2)CC1)c1ccccc1` (stereo not drawn) was 3.18% (inactive). Consider `N#CC1=C(N)C(C#N)(C#N)[C@H](c2ccsc2)[C@H]2COCC=C12`, for which the Potency was 2.51 µM (active). `CCN1C(=O)/C(=C2/Sc3ccccc3N2CCCS(=O)(=O)O)SC1=S`: the Potency is 79.4 µM (active) and the largest response in the series, negative = inhibition is 8.36% (inactive).

Take `COc1ccccc1CN1CCN(C(c2ccccc2)c2ccccc2)CC1`: the largest response in the series, negative = inhibition is -9.22% (inactive). On the same count and under the same terms, the value for `C[C@@H]1O[C@@H](OC[C@H]2O[C@@H](Oc3cc(O)c4c(c3)O[C@H](c3ccc(O)c(O)c3)CC4=O)[C@H](O)[C@@H](O)[C@@H]2O)[C@H](O)[C@H](O)[C@H]1O` was 2.86% (inactive); that for `O=C(Nc1ccc(NC(=O)c2ccco2)c(Cl)c1)c1cccc([N+](=O)[O-])c1` was 5.01% (inactive). For the compound `N#Cc1ccccc1CN1C(=O)S/C(=C/c2cccn2-c2cccc(C(=O)O)c2)C1=O`, the largest response in the series, negative = inhibition was -18.1% (inactive). As to `CCOC(=O)c1cc2n(c1N)-c1ccccc1C2=O`, the Potency was 8.91 µM (active). With `CCOc1ccc2nc(N(CCN(C)C)C(=O)c3ccc4ccccc4c3)sc2c1`, the Potency was 79.4 µM (active). Consider `CCOc1ccc(-n2c(SCC(=O)Nc3ccc(OC)cc3)nc3sc4c(c3c2=O)CCN(C)C4)cc1`, for which the largest response in the series, negative = inhibition was -4.55% (inactive). The same measure, in the same setting: the value for `Cc1csc(-c2nc3ccccc3n2C)n1` was -0.542% (inactive). Consider `Cc1cc(NC(=O)c2ccco2)c(=O)n(Cc2c(F)cccc2Cl)c1`, for which the largest response in the series, negative = inhibition was -1.88% (inactive). Same read-out and setting: the value for `CC(=O)N1CCc2c(sc(NC(=O)CCS(=O)(=O)c3ccccc3)c2C#N)C1` was -1.97% (inactive); that for `COc1ccc(CC(=O)N/N=C/c2cc([N+](=O)[O-])cc(Br)c2O)cc1` was 23.5% (inactive); that for `Cc1cc(C)c2c(-c3ccc(F)cc3)c(C#N)c(=O)n(C)c2n1` was 10.3% (inactive). Still for that read-out and setting: to `COc1cc(Cl)ccc1OCc1cc(C(=O)N2CC[C@@H]3CCCC[C@H]3C2)no1` belongs -14.4% (inactive). As for `CCC(=O)c1cn(CCOc2ccccc2OC)c2ccccc12`, the largest response in the series, negative = inhibition is 2.97% (inactive). Same read-out and setting: to `Cc1ccccc1N1CCN(CCCN2C(=O)C3CCCCN3C2=O)CC1` (stereo not drawn) belongs 17.8% (inactive); to `CCOc1ccc(C(=O)CCN2CCOCC2)cc1`, -10.8% (inactive). On the same count and under the same terms, the value for `O=C(c1cc(COc2cccc(C(F)(F)F)c2)on1)N1CCSCC1` was -6.37% (inactive).

Consider `COc1c2c(cc3occ(-c4ccc5c(c4)OCO5)c(=O)c13)OC(C)(C)C=C2`, for which the Potency is 39.8 µM (active). On to `COc1ccc(-c2oc3ncn(Cc4ccco4)c(=N)c3c2-c2ccc(OC)cc2)cc1`, for which the Potency is 39.8 µM (active).

With `O=C(NC(=S)Nc1ccc(S(=O)(=O)N2CCOCC2)cc1)c1ccccc1[N+](=O)[O-]`, the largest response in the series, negative = inhibition is -9.64% (inactive).

As for `O=S(=O)(NC(=S)Nc1ccccc1)c1ccc(F)cc1`, the Potency is 20 µM (active). Still for that read-out and setting: the value for `O=c1[nH]c(=S)[nH]c2[nH]c(=S)[nH]c12` was 3.16 µM (active). On to `COc1ccc(NC(=O)CSc2ccc(-c3ccco3)nn2)c(OC)c1`, for which the largest response in the series, negative = inhibition was -27.4% (inactive). In the case of `CC(=O)NC(C)c1nc2ccccc2n1Cc1ccccc1F` (stereo not drawn), the largest response in the series, negative = inhibition was 11% (inactive). On the same count and under the same terms, the value for `CCN(CC(=O)Nc1ccc(C)c(S(=O)(=O)N(C)C)c1)Cc1ccccc1` was -18.4% (inactive). In the case of `COc1ccc(N2CCN(C(=O)CSc3nc4cc(OC)c(OC)cc4cc3C#N)CC2)cc1`, the Potency is 63.1 µM (active).

On to `Clc1ccccc1-c1cc(NCCN2CCOCC2)ncn1`, for which the Potency is 79.4 µM (active). Consider `CCN1CCN(c2ccc(S(=O)(=O)N3CCCCC3)cc2NC(=O)Cc2c(Cl)cccc2Cl)CC1`, for which the largest response in the series, negative = inhibition was -8.91% (inactive). On the same count and under the same terms, to `CCCCn1c(-c2cccc(C)c2)nc2cc3[nH]c(=O)c(C(C)C)nc3cc21` belongs -18.3% (inactive); to `COc1ccc(CNc2ncncc2-c2ccccc2OC)c(OC)c1`, -6.24% (inactive). Turning to `COc1ccc(OCc2cc(C(=O)N3CCCC3)no2)c2ccccc12`, the largest response in the series, negative = inhibition was -21.1% (inactive). Still for that read-out and setting: to `COC(=O)Cn1c(O)c(N=NC(=O)OC)c2ccccc21` belongs 4.81% (inactive); to `Cc1cc(OC(=O)c2ccc(OC(C)C)cc2)c([N+](=O)[O-])c(=O)[nH]1`, 16.6% (inactive).

Regarding `COC(=O)c1ccc(CSc2ccc3nnc(-c4ccccc4)n3n2)o1`, the Potency was 70.8 µM (active).

As to `COC1=C/C(=C/c2c(N)n3nc(CC(=O)N4CCOCC4)sc3nc2=O)C=CC1=O`, the largest response in the series, negative = inhibition was -2.99% (inactive). `Clc1cccc(CN2COc3c(cc(Cl)c4cccnc34)C2)c1`: the largest response in the series, negative = inhibition is -2.55% (inactive). Same read-out and setting: to `COc1ccccc1CNC(=O)C1CCN(S(=O)(=O)c2ccc3c(c2)CC(C)N3C(=O)C2CC2)CC1` (stereo not drawn) belongs -7.76% (inactive); to `COc1cccc(NC(=O)CN(C)C(=O)c2ccccc2CCc2ccccc2)c1`, 4.61% (inactive). The same measure, in the same setting: the value for `O=C(Nc1ncc([N+](=O)[O-])s1)C1COc2ccccc2O1` (stereo not drawn) was -25.4% (inactive). On the same count and under the same terms, the value for `O=C(c1c(F)cccc1Cl)N1CCN(c2ccccn2)CC1` was 2.71% (inactive); that for `CC1CCN(C(=S)NC(=O)c2ccccc2Br)CC1` was 14.1% (inactive). Take `CC1CCCCN1C(=O)Cn1c(=O)oc2cc(S(=O)(=O)N3CCCCC3)ccc21` (stereo not drawn): the largest response in the series, negative = inhibition is 10.7% (inactive). The same measure, in the same setting: to `COc1cccc(-c2coc3cc4oc(=O)c(CC(=O)O)c(C)c4cc23)c1` belongs 3.72% (inactive); to `CN(Cc1ccccc1)S(=O)(=O)c1nnc(NC(=O)c2ccccc2F)s1`, 16.4% (inactive); to `CSc1sc(C(=O)NC(=O)NCc2cccnc2)c(C)c1-c1ccon1`, 9.79% (inactive). For `Cc1c(NC(=O)c2cc(-c3ccc(Br)cc3)on2)c(=O)n(-c2ccccc2)n1C`, the largest response in the series, negative = inhibition is 2.71% (inactive). Same read-out and setting: to `Cn1nccc1/C=N\NC(=O)c1ccc(Cl)cc1` belongs 9.85% (inactive); to `COc1ccc(C(C(=O)NC2CCCC2)N(CCCO)C(=O)Cn2nnc(-c3ccc(C)o3)n2)cc1` (stereo not drawn), 1.56% (inactive); to `CCOc1ccc(N2C(=O)CC(N(O)c3ccccc3)C2=O)cc1` (stereo not drawn), -14.7% (inactive).

Consider `O=C(c1ccc(S(=O)(=O)c2ccccc2)cc1)N1CCCCCC1`, for which the largest response in the series, negative = inhibition is -3.64% (inactive). `COc1cc(C2CC(=O)N3CN(Cc4ccccc4)CSC3=C2C#N)ccc1OCc1ccccc1` (stereo not drawn): the Potency is 3.55 µM (active).

For the compound `Oc1cc(O)c2c(c1)OC(c1ccc(O)c(O)c1)C(O)C2` (stereo not drawn), the Potency is 44.7 µM (active). Consider `O=C(/C=C/c1ccco1)Nc1ccc(Oc2ccccc2)cc1`, for which the largest response in the series, negative = inhibition is 2.06% (inactive). The same measure, in the same setting: to `CCOC(=O)C1(Cc2cccc(OC)c2)CCN(C(C)COC)CC1` (stereo not drawn) belongs 2.4% (inactive); to `O=C(O)C1CCN(c2ccc([N+](=O)[O-])cc2[N+](=O)[O-])CC1`, 13.6% (inactive). Regarding `CC(OC(=O)CN1C(=O)COc2ccccc21)C(=O)NCc1ccc(F)cc1` (stereo not drawn), the largest response in the series, negative = inhibition is 16.7% (inactive). Same read-out and setting: to `COc1ccc(C(=O)NN2C(=O)C3C(c4ccccc4)C=CC(c4ccccc4)C3C2=O)cc1` (stereo not drawn) belongs 33.4% (inactive). As for `C=CCn1c(SCc2csc(C)n2)nc2scc(-c3ccc(C)o3)c2c1=O`, the Potency was 11.2 µM (active).

As for `Cc1c(C(=O)NC(C)C2CC3CCC2C3)cccc1[N+](=O)[O-]` (stereo not drawn), the largest response in the series, negative = inhibition is 6.2% (inactive).

Turning to `CC(C)c1cc(C(=O)N/N=C/C(Br)=C/c2ccccc2)n[nH]1`, the largest response in the series, negative = inhibition is 3.6% (inactive). Regarding `COc1ccc(CNS(=O)(=O)c2cc(-c3cc(C)no3)ccc2C(C)C)cc1`, the largest response in the series, negative = inhibition is 7.48% (inactive).

Take `CC(=O)Nc1ccc(S(=O)(=O)N2N=NC3C2C2CC4C3(CN(C(=O)OC(C)(C)C)S4(=O)=O)O2)cc1` (stereo not drawn): the largest response in the series, negative = inhibition is 11.6% (inactive). As for `N=C(N)SCc1cccc2ccccc12`, the largest response in the series, negative = inhibition is -0.359% (inactive). On the same count and under the same terms, the value for `Cc1ccc(-c2csc(NC3OC(=O)c4ccccc43)n2)cc1` (stereo not drawn) was 7.08% (inactive).

Regarding `C/C=C/C(=O)Nc1nnc(C(C)C)s1`, the largest response in the series, negative = inhibition is -3.92% (inactive). On the same count and under the same terms, the value for `O=C(Nc1nc2c(F)cc(F)cc2s1)C1COc2ccccc2O1` (stereo not drawn) was -2.2% (inactive). Take `Cc1nc2ccccc2n1CC(O)c1ccccc1` (stereo not drawn): the largest response in the series, negative = inhibition is 2.21% (inactive). On the same count and under the same terms, to `COc1ccc(C(C)NC(=O)C23CC4CC(CC(C4)C2)C3)cc1` (stereo not drawn) belongs 5.95% (inactive); to `CCOc1ccc(CN(C)C(=O)c2ccc(=O)[nH]c2)cc1`, 8.69% (inactive). On the same count and under the same terms, to `COc1cc(/C=C2/C(=O)ON=C2C)ccc1OCc1cccc(F)c1` belongs -29.4% (inactive). Turning to `COc1ccc(NC(=S)N2CCCC(CO)C2)c(OC)c1` (stereo not drawn), the largest response in the series, negative = inhibition was -15.1% (inactive). Still for that read-out and setting: the value for `C=CC1=C2C=C(C3CC3)N(C(CO)CO)C=C2C(=O)C(C)(OC(=O)c2ccco2)C1=O` (stereo not drawn) was 11.3% (inactive). In the case of `Cc1ccc(C)c(SCc2nc3sc(C(=O)O)c(C)c3c(=O)[nH]2)c1`, the largest response in the series, negative = inhibition was -17.2% (inactive). The same measure, in the same setting: to `Cn1c2ccccc2c(=O)c2c(O)cccc21` belongs 1.81% (inactive). On the same count and under the same terms, to `Cn1c(=O)c2sccc2n(Cc2ccc(Br)cc2)c1=O` belongs 5.6% (inactive); to `O=C(Nc1c2c(nn1-c1ccccc1)CS(=O)(=O)C2)C1CCCC1`, 11.4% (inactive). As for `O=C(CSc1ccc2nnc(-c3ccccc3)n2n1)N1CCCc2ccccc21`, the Potency was 8.91 µM (active).
